Here are results for 40 molecules from PubChem BioAssay (Tox21).

The structures appear in SMILES notation. Inconclusive results are not listed. A number with no mark means an inactive call. Calls of active or inactive are those of the source. Calls come from the whole dose curve; as a rule, active = well fitted cell-killing curve with a large enough effect in the repeat runs; inconclusive = weak or mixed curves, or effect the other way; inactive = no such curve, though single readings can be large or run the other way.
% is set by controls: 0 for no effect and ±100 for the full control effect.

This test is described as follows: qHTS assay to identify small molecule antagonists of the peroxisome proliferator-activated receptor gamma (PPARg) signaling pathway - cell viability counter screen (AID 743194). Note: nearly all actives have a fitted effect of over 55% in size. The note with it: PPARg-bla HEK293H viability, CellTiter-Glo luminescence, 17 h; series mostly up to 62.6 µM; activity change, negative = cytotoxicity: at the top concentration. The source says: U.S. Tox21 Program National Center for Advancing Translational Sciences [NCATS] NIH Chemical Genomics Center [NCGC] U.S. Environmental Protection Agency [EPA] National Institutes of Environmental Health Sciences [NIEHS] National Toxicology Program [NTP] U.S. Food and Drug Administration [FDA] Tox21 Assay Overview: The peroxisome proliferator-activated receptors (PPARs) are lipid-activated transcription factors of the nuclear receptor superfamily with three distinct subtypes namely PPAR alpha, PPAR delta (also called PPAR beta) and PPAR gamma (PPARg). All these subtypes heterodimerize with Retinoid X receptor (RXR) and these heterodimers regulate transcription of various genes. PPAR-gamma receptor (glitazone receptor) is involved in the regulation of glucose and lipid metabolism. To identify the compounds that activate PPAR-gamma signaling, GeneBLAzer PPAR gamma UAS-bla HEK293H cell line (Invitrogen, Carlsbad, CA, USA) containing a beta-lactamase reporter gene under the control of an Upstream Activator Sequence (UAS) was used to screen the Tox21 compound library. The cytotoxicity of the Tox21 compound library against the PPARg-bla cell line was tested in parallel by measuring the cell viability using CellTiter-Glo assay in the same wells.
Tox21 Assay Protocol Summary: PPARg-bla cells were dispensed at 3000 cells/5uL/well in 1536-well black wall/clear bottom plates using a Multidrop Combi (Thermo Fisher Scientific, Waltham, MA) dispenser. After the assay plates were incubated at 37 C and 5% CO2 for 5 h, 23 nL of compounds dissolved in DMSO, positive controls or DMSO only was transferred to the assay plate by a Pintool station (Kalypsys, San Diego, CA), followed by addition of 1ul Rosiglitazone (50 nM, final concentration in the wells). The assay plates were incubated at 37 C for 17 h, and then 1 uL of LiveBLAzerTM B/G FRET substrate was added using a Bioraptr Flying Reagent Dispenser (FRD) workstation (Beckman Coulter, Indianapolis, IN, USA). The assay plates were incubated at room temperature for 1 h and fluorescence intensity was measured by an Envision plate reader (PerkinElmer, Shelton, CT). For cell viability readout that measures cytotoxicity, 4 ul/well of CellTiter-Glo reagent was added into the assay plates using a Flying Reagent Dispenser. After 30 min incubation at room temperature, the luminescence intensity in the plates was measured using a ViewLux plate reader (PerkinElmer).
For the molecule `CCCCN(CC)C(=O)SCCC`, the call was inactive.

For `COP(N)(=O)SC` (stereo not given), the molecule was classed as inactive. The same measure, in the same setting: the value for `CCC[CH2][Sn]([Cl])([Cl])[Cl]` was “inactive”; that for `CCN(CC)c1ccccc1` was “inactive”; that for `c1cc2c3c(cccc3c1)CC2` was “inactive”. In the case of `Cn1cc(-c2ccccc2)c(=O)c(-c2cccc(C(F)(F)F)c2)c1`, the “activity change, negative = cytotoxicity” value is 6.54%.

For the molecule `CCC12COCN1COC2`, the molecule was classed as inactive. Still for that read-out and setting: the value for `CN(C)N=O` was “inactive”.

For `O=C1CCCN1`, the “activity change, negative = cytotoxicity” value was 9.17%. `CN1C(=O)CN=C(c2ccccc2)c2cc(Cl)ccc21`: the molecule was called inactive. On to `Nc1c(Cl)c(Cl)nc(C(=O)O)c1Cl`, for which the molecule was classed as inactive. With `O=S(=O)(c1ccc(Cl)cc1)c1cc(Cl)c(Cl)cc1Cl`, the “activity change, negative = cytotoxicity” value was 19.3%. Take `CC(=O)C=C(C)C`: the result was inactive. As to `CCCCCCCCCl`, the outcome was inactive. Consider `CON(C)C(=O)Nc1ccc(Cl)c(Cl)c1`, for which the “activity change, negative = cytotoxicity” value was -12.7% [at 81.1 µM, co-treated with 50 nM rosiglitazone]. `OCCN(CCO)CCO`: the molecule was classed as inactive.

`CNC(=O)Oc1ccccc1OC(C)C`: the molecule was classed as inactive. Consider `O=c1[nH]c2ccccc2c(=O)o1`, for which the “activity change, negative = cytotoxicity” value is 7.03%. As to `CC(C)OC(=O)Nc1ccccc1`, the molecule was called inactive. Regarding `O=S(=O)(c1ccc(O)cc1)c1ccc(O)cc1`, the “activity change, negative = cytotoxicity” value is -0.306%. Same read-out and setting: the value for `CCc1cccc(C)c1N(C(=O)CCl)C(C)COC` (stereo not given) was 25.1%. As for `CCCCCCCCCCCC#N`, the molecule was classed as inactive.

As to `O=c1[nH]c(=O)[nH]c(=O)[nH]1`, the “activity change, negative = cytotoxicity” value is 12.3%. On to `CC(C)=C[C@@H]1[C@@H](C(=O)OCc2coc(Cc3ccccc3)c2)C1(C)C`, for which the result was inactive.

In the case of `CC(C)C#N`, the molecule was called inactive. As for `C[C@]12CC[C@H]3[C@@H](CC[C@@]45O[C@@H]4C(O)=C(C#N)C[C@]35C)[C@@H]1CC[C@@H]2O`, the molecule was classed as inactive.

For `NCCc1ccc(O)cc1`, the outcome was inactive. Same read-out and setting: the value for `O=[N+]([O-])c1ccc(Oc2ccc(Cl)cc2Cl)cc1` was “inactive”; that for `CC(C)N1C(=O)c2ccccc2NS1(=O)=O` was “inactive”. `C=C(C)CCl`: the “activity change, negative = cytotoxicity” value is -21.3%.

In the case of `OC(O)C(Cl)(Cl)Cl`, the “activity change, negative = cytotoxicity” value is 19.1% [at 62.6 µM]. Take `COCCl`: the molecule was called inactive. On to `Cc1[nH]c(=O)n(C(C)(C)C)c(=O)c1Cl`, for which the outcome was inactive. Take `C=CCO`: the molecule was called inactive. The same measure, in the same setting: the value for `COC(=O)NS(=O)(=O)c1ccc(N)cc1` was “inactive”; that for `CC(C)(C)OOC(C)(C)C` was “inactive”. As to `CCOP(OCC)OCC`, the result was inactive.

Regarding `Nc1ccc(Oc2ccc(N)cc2)cc1`, the result was inactive.

Consider `COC(=O)c1ccccc1C(=O)OC`, for which the call was inactive. Regarding `CC(C)C1(C)N=C(c2nc3ccccc3cc2C(=O)O)NC1=O` (stereo not given), the “activity change, negative = cytotoxicity” value was -19.1%.
